Data taken from PubChem BioAssay (NCATS).
Results filed as inconclusive are left out. Active and inactive are the calls of the source. The call rests on the fitted dose curve; in most records, active means well fitted inhibition curve with a large enough effect; inconclusive means small, poorly fitted or top-dose-only effect; inactive means flat fitted curve, though single readings scatter.

Experiments:
FAB9 = experiment: qHTS profiling for inhibitors of Plasmodium falciparum proliferation (AID 504749);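 further: 0% = DMSO vehicle and full inhibition = artemisinin control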; details: P. falciparum in erythrocytes, SYBR Green DNA, 72 h; series mostly up to 28.7 µM
In short: (§1)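 Parasite proliferation within erythrocytes, 72 h exposure. Endpoint: SYBR Green I fluorescence after overnight lysis at room temperature. Controls: 0.29 uM artemisinin, DMSO.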

GB4 = experiment: as above; details: P. falciparum in erythrocytes, SYBR Green DNA, 72 h; series mostly up to 28.7 µM
In short: as §1

HB3 = experiment: as above; details: P. falciparum in erythrocytes, SYBR Green DNA, 72 h; series mostly up to 28.7 µM
In short: as §1

ICS = experiment: as above; details: P. falciparum in erythrocytes, SYBR Green DNA, 72 h; series mostly up to 28.7 µM
In short: as §1

JCK = experiment: as above; details: P. falciparum in erythrocytes, SYBR Green DNA, 72 h; series mostly up to 28.7 µM
In short: as §1

N140 = experiment: as above; details: P. falciparum in erythrocytes, SYBR Green DNA, 72 h; series mostly up to 28.7 µM
In short: as §1

P93_24 = experiment: as above; details: P. falciparum in erythrocytes, SYBR Green DNA, 72 h; series mostly up to 28.7 µM
In short: as §1

P94_40 = experiment: as above; details: P. falciparum in erythrocytes, SYBR Green DNA, 72 h; series mostly up to 28.7 µM
In short: as §1

PAD = experiment: as above; details: P. falciparum in erythrocytes, SYBR Green DNA, 72 h; series mostly up to 28.7 µM
In short: as §1

PC15 = experiment: as above; details: P. falciparum in erythrocytes, SYBR Green DNA, 72 h; series mostly up to 28.7 µM
In short: as §1

PC26 = experiment: as above; details: P. falciparum in erythrocytes, SYBR Green DNA, 72 h; series mostly up to 28.7 µM
In short: as §1

PC49 = experiment: as above; details: P. falciparum in erythrocytes, SYBR Green DNA, 72 h; series mostly up to 28.7 µM
In short: as §1

SC27B = experiment: as above; details: P. falciparum in erythrocytes, SYBR Green DNA, 72 h; series mostly up to 28.7 µM
In short: as §1

TAB109 = experiment: as above; details: P. falciparum in erythrocytes, SYBR Green DNA, 72 h; series mostly up to 28.7 µM
In short: as §1

TAB113 = experiment: as above; details: P. falciparum in erythrocytes, SYBR Green DNA, 72 h; series mostly up to 28.7 µM
In short: as §1

TAB165 = experiment: as above; details: P. falciparum in erythrocytes, SYBR Green DNA, 72 h; series mostly up to 28.7 µM
In short: as §1

W2 = experiment: as above; details: P. falciparum in erythrocytes, SYBR Green DNA, 72 h; series mostly up to 28.7 µM
In short: as §1

CRL-7250 = normal cell line; experiment: Cytotoxic Profiling of Annotated Libraries Using Quantitative High-Throughput Screening (AID 1296008); details: Five cell lines viability, CellTiter-Glo ATP luminescence, 48-72 h; max response: active compounds read low; on max response: on the % scale 0 is the no-effect control and ±100 the full control effect
In short: (§2)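 Compounds were pin-transferred onto cells and incubated 48 or 72 hr at 37 degree Celsius, 95% humidity. CellTiter-Glo was added, plates sat 10 min at room temperature, then ATP-coupled luminescence was imaged as the viability read-out.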

HEK293 = experiment: as above; details: Five cell lines viability, CellTiter-Glo ATP luminescence, 48-72 h; max response: active compounds read low
In short: as §2

HaCat = experiment: as above; details: Five cell lines viability, CellTiter-Glo ATP luminescence, 48-72 h; max response: active compounds read low
In short: as §2
Further: nearly all actives have a fitted effect of over 60% in size.

O=C(O)c1ccccc1O
inactive: Potency (FAB9) | Potency (GB4) | Potency (HB3) | Potency (ICS) | Potency (JCK) | Potency (N140) | Potency (P93_24) | Potency (P94_40) | Potency (PAD) | Potency (PC15) | Potency (PC26) | Potency (PC49) | Potency (SC27B) | Potency (TAB109) | Potency (TAB113) | Potency (TAB165) | Potency (W2) | max response (CRL-7250) 0.122% | outcome (HEK293) | max response (HaCat) 2.15%

O=c1cc[nH]c(=S)[nH]1
inactive: Potency (FAB9) | Potency (GB4) | Potency (HB3) | Potency (ICS) | Potency (JCK) | Potency (N140) | Potency (P93_24) | Potency (P94_40) | Potency (PAD) | Potency (PC15) | Potency (PC26) | Potency (PC49) | Potency (SC27B) | Potency (TAB109) | Potency (TAB113) | Potency (TAB165) | Potency (W2) | max response (CRL-7250) 1.22% | outcome (HEK293) | outcome (HaCat)

Oc1cccc(O)c1
inactive: Potency (FAB9) | Potency (GB4) | Potency (HB3) | Potency (ICS) | Potency (JCK) | Potency (N140) | Potency (P93_24) | Potency (P94_40) | Potency (PAD) | Potency (PC15) | Potency (PC26) | Potency (PC49) | Potency (SC27B) | Potency (TAB109) | Potency (TAB113) | Potency (TAB165) | Potency (W2) | max response (CRL-7250) -6.09% | outcome (HEK293) | outcome (HaCat)

Cc1cccc(C)c1NC(=O)CN(CC(=O)O)CC(=O)O
inactive: Potency (FAB9) | Potency (GB4) | Potency (HB3) | Potency (ICS) | Potency (JCK) | Potency (N140) | Potency (P93_24) | Potency (P94_40) | Potency (PAD) | Potency (PC15) | Potency (PC26) | Potency (PC49) | Potency (SC27B) | Potency (TAB109) | Potency (TAB113) | Potency (TAB165) | max response (CRL-7250) 0.46% | outcome (HEK293) | outcome (HaCat)

Cc1cc2c(cc1S(N)(=O)=O)S(=O)(=O)CCC2
inactive: Potency (FAB9) | Potency (GB4) | Potency (HB3) | Potency (ICS) | Potency (JCK) | Potency (N140) | Potency (P93_24) | Potency (P94_40) | Potency (PAD) | Potency (PC15) | Potency (PC26) | Potency (PC49) | Potency (SC27B) | Potency (TAB109) | Potency (TAB113) | Potency (TAB165) | Potency (W2) | max response (CRL-7250) -3.17% | outcome (HEK293) | outcome (HaCat)

O=C1OC(OC(=O)c2cccnc2Nc2cccc(C(F)(F)F)c2)c2ccccc21 (centres undefined)
inactive: Potency (FAB9) | Potency (GB4) | Potency (HB3) | Potency (ICS) | Potency (JCK) | Potency (N140) | Potency (P93_24) | Potency (P94_40) | Potency (PAD) | Potency (PC15) | Potency (PC26) | Potency (PC49) | Potency (SC27B) | Potency (TAB109) | Potency (TAB113) | Potency (TAB165) | Potency (W2) | max response (CRL-7250) 1.85% | outcome (HEK293) | outcome (HaCat)

O=C(O)c1ccccc1-c1ccc(C(F)(F)F)cc1
inactive: Potency (FAB9) | Potency (GB4) | Potency (HB3) | Potency (ICS) | Potency (JCK) | Potency (N140) | Potency (P93_24) | Potency (P94_40) | Potency (PAD) | Potency (PC15) | Potency (PC26) | Potency (PC49) | Potency (SC27B) | Potency (TAB109) | Potency (TAB113) | Potency (TAB165) | Potency (W2) | outcome (CRL-7250) | outcome (HEK293) | outcome (HaCat)

Cc1ncc(COP(=O)(O)O)c(C=O)c1O
inactive: Potency (FAB9) | Potency (GB4) | Potency (HB3) | Potency (ICS) | Potency (JCK) | Potency (N140) | Potency (P93_24) | Potency (P94_40) | Potency (PAD) | Potency (PC15) | Potency (PC26) | Potency (PC49) | Potency (SC27B) | Potency (TAB109) | Potency (TAB113) | Potency (TAB165) | Potency (W2) | max response (CRL-7250) 2.82% | outcome (HEK293) | outcome (HaCat)

CCOC(=O)c1ccc(O)cc1
inactive: Potency (FAB9) | Potency (GB4) | Potency (HB3) | Potency (ICS) | Potency (JCK) | Potency (N140) | Potency (P93_24) | Potency (P94_40) | Potency (PAD) | Potency (PC15) | Potency (PC26) | Potency (PC49) | Potency (SC27B) | Potency (TAB109) | Potency (TAB113) | Potency (TAB165) | Potency (W2) | max response (CRL-7250) -1.17% | outcome (HEK293) | max response (HaCat) -1.41%

O=C(O)CC(O)C(=O)O (centres undefined)
inactive: Potency (FAB9) | Potency (GB4) | Potency (HB3) | Potency (ICS) | Potency (JCK) | Potency (N140) | Potency (P93_24) | Potency (P94_40) | Potency (PAD) | Potency (PC15) | Potency (PC26) | Potency (PC49) | Potency (SC27B) | Potency (TAB109) | Potency (TAB113) | Potency (TAB165) | Potency (W2) | max response (CRL-7250) -10.5% | outcome (HEK293) | outcome (HaCat)
